# Source: PubChem BioAssay (Johns Hopkins Ion Channel Center)
# Shown are actives, neighbours in structure and some others; about 1.6% of the full set was active somewhere.
# KCNQ2 inh – blocks the rat KCNQ2 potassium channel; B-score at 10 µM; O88943; 1.1% of 310,000 active; CHO-K1 KCNQ2, FluxOR thallium flux, 20 min; stronger effect = lower value;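 active means fluorescence ratio B-score at most minus 3 library SDs, with starting brightness B-score within 2 library SDs, cut at about -5.5 in these data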
# KCNQ2 pot – potentiators of rat KCNQ2 potassium channel | O88943 | CHO-K1 KCNQ2, FluxOR thallium flux fluorescence; stronger effect = higher value | B-score at 10 µM | 0.54% of 310,000 active | AID 2239;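 active means fluorescence ratio B-score at least 3 SD of library B-scores, with initial fluorescence B-score within 3 of them, cut at about 5.3 in these data; same plate scores as AID 2156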;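 further: B-score of peak minus minimum over baseline fluorescence ratio after K+ and Tl+ stimulus; positive B-score means potentiation of KCNQ2 with more thallium influx and brighter signal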
# KCNQ2 inh conf – rat KCNQ2 channel inhibition, confirmatory screen | shares compounds with KCNQ2 inh | KCNQ2-expressing cells, thallium flux; stronger effect = lower value | 57% of 1,000 active | activity change, negative = inhibition, % at 10 µM | AID 493025
# KCNQ1 spec – human KCNQ1 activity in KCNQ2 inhibitor specificity screen. 15% of 1,000 active. activity change, negative = inhibition, % at 10 µM. AID 493026. shares compounds with KCNQ2 inh. KCNQ1-expressing cells, FluxOR thallium flux fluorescence; stronger effect = lower value;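 active means activity change at least 3 SD of negative controls below their mean in both duplicate wells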;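 further: CHO cells stably transfected with KCNQ1 and depolarized by potassium stimulus; peak minus minimum fluorescence over baseline after thallium addition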
# Target sequence (P51787 whole entry, looked up): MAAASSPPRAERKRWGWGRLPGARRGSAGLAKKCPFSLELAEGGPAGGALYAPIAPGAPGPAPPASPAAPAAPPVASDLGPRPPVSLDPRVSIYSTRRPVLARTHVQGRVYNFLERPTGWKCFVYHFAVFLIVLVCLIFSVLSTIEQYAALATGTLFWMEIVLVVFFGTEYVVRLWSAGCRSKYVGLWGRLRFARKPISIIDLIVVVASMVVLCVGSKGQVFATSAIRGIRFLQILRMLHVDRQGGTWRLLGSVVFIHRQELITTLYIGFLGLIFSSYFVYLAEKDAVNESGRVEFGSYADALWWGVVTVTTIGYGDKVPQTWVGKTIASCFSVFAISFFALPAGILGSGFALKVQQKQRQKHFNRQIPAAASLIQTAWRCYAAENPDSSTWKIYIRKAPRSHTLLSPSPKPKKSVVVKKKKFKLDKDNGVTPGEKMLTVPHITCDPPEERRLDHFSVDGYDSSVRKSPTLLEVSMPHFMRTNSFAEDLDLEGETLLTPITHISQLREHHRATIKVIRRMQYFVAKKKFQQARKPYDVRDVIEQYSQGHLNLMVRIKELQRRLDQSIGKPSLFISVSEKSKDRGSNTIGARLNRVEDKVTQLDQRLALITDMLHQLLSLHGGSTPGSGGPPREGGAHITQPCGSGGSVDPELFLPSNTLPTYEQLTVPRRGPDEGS
# CHO Tl ctr – counter-screen for KCNQ2 inhibitors: effect in parental CHO cells | shares compounds with KCNQ2 inh | thallium flux counter-screen; stronger effect = lower value | activity change, % at 10 µM | 14% of 1,000 active
# KCNQ2 patch conf – confirmation of rat KCNQ2 potassium channel inhibitors. calls only at 10 µM. 49% of 550 active. KCNQ2-expressing cells, automated patch clamp current. AID 588531. shares compounds with KCNQ2 inh
# A number is an active result; . = inactive; / = no result given; + = active, no number. Unless noted, how the calls were made is not given here.
SMILES,KCNQ2 inh,KCNQ2 pot,KCNQ2 inh conf,KCNQ1 spec,CHO Tl ctr,others
O=C(c1cc(-c2ccco2)on1)N1CCN(C(c2ccccc2)c2ccccc2)CC1,-7.7,.,-29%,.,.,KCNQ2 patch conf=.
CCc1ccc2[nH]c(O)c(N=NC3=NC(=O)CS3)c2c1,.,/,/,/,/,
CC(=O)N(C)c1ccc(NC(=O)Nc2ccc(C)c(C)c2)cc1,.,/,/,/,/,
CCC(C)(C)NC(=O)c1ccccc1Oc1ccccc1,.,/,/,/,/,
COc1ccc(CCN(Cc2cc3cc(C)cc(C)c3nc2Cl)C(=O)C2CC2)cc1,-8.6,.,-32%,.,.,KCNQ2 patch conf=.
O=C(CN(C(=O)CCC(=O)Nc1nccs1)c1cccc(F)c1)NCc1ccccc1,.,/,/,/,/,
COc1ccc(Cl)cc1NC(=S)NCCc1ccc(F)cc1,-8.7,.,-36%,-34%,-30%,KCNQ2 patch conf=+
Cn1c(C(=O)N(Cc2ccccc2)Cc2cccs2)cc2sccc21,.,/,/,/,/,
COc1cccc(NC(=O)CSc2nc3c(sc4ccccc43)c(=O)n2CCN(C)C)c1,.,.,/,/,/,
CS(=O)(=O)N(CC(=O)N1CCc2ccccc2C1)c1cccc(F)c1,.,/,/,/,/,
COc1ccccc1N1CCN(C(=O)c2oc3cc(C)cc(C)c3c2C)CC1,-8.2,.,.,.,.,
CCn1c(CC(=O)Nc2ccc(C)cc2)nnc1SCC(=O)NCc1ccccc1,.,/,/,/,/,
O=C(COc1ccccc1)NC1CCN(Cc2ccccc2)CC1,.,/,/,/,/,
COc1ccc([N+](=O)[O-])c(S(=O)(=O)c2ccc(Cl)cc2)n1,-9.9,.,-32%,-28%,-22%,KCNQ2 patch conf=+
COc1ccc(-c2nc(CSCC(=O)NC3CCCc4ccccc43)c(C)o2)cc1OC (configuration not stated),-10.2,.,.,.,.,
COc1ccc(CCN=C(N)C(C)c2ccccc2)cc1OC (configuration not stated),.,.,/,/,/,
Cn1cc([N+](=O)[O-])c(C(=O)Nc2cc(Oc3ccccc3)cc([N+](=O)[O-])c2)n1,.,.,/,/,/,
COc1cc(/C=C/C(=O)N(Cc2ccccc2)c2ccccn2)cc(OC)c1OC,-7.93,.,-29.0%,.,.,KCNQ2 patch conf=+
COc1cc(-c2nc3cccc(C)n3c2NCC2CCCO2)ccc1O (configuration not stated),-8.6,.,.,.,.,
CCCCCCOc1ccc(/C(C)=N/NC2=NCCN2)cc1[N+](=O)[O-],.,.,/,/,/,
COc1cc2c(cc1OC)N1C(=O)CC(OCC(=O)O)C3C4CC5(CCN5C(=O)C4=O)C2C31 (configuration not stated),.,/,/,/,/,
O=C(NC(NCC1CCCO1)C(Cl)(Cl)Cl)c1cccc2ccccc12 (configuration not stated),-8.6,.,.,.,.,
CC(C(=O)NC1CCCC1)N(C(=O)Cn1nnc(-c2ccc(F)cc2)n1)c1ccccc1F (configuration not stated),.,/,/,/,/,
CCOc1ccc(C(C(=O)NC2CCCC2)N(C(=O)c2snc(C(N)=O)c2N)c2cccc(O)c2)cc1 (configuration not stated),.,.,/,/,/,
C/C=C(\C)C(=O)OC1c2c(ccc3ccc(=O)oc23)OC(C)(C)C1OC(C)=O (configuration not stated),.,.,/,/,/,
SMILES,KCNQ2 inh,KCNQ2 pot,KCNQ2 inh conf,KCNQ1 spec,CHO Tl ctr,others
COc1ccc(OC)c(S(=O)(=O)N2CCC(C(=O)NC3CC3)CC2)c1,.,/,/,/,/,
O=C(Cn1c(=O)n(Cc2ccco2)c(=O)c2c3c(sc21)CCCCC3)Nc1ccccc1,.,/,/,/,/,
CCOC(=O)CSc1nnc(CNc2ccccc2Cl)n1-c1ccccc1,-6.7,.,-25%,.,.,KCNQ2 patch conf=+
NC(=S)N=Nc1c(O)n(CCCl)c2ccc(Br)cc12,.,/,/,/,/,
Cc1cc(C)n2nc(C(=O)OCC(=O)N(C)C3CCCCC3)nc2n1,.,.,/,/,/,
COC(=O)Cc1cc(C)cc2c(=O)cc(-c3ccoc3)oc12,.,/,/,/,/,
CCOC(=O)c1c(NC(=O)COC(=O)c2cc(OC)c(OC)cc2[N+](=O)[O-])sc(C)c1C,.,/,/,/,/,
CCCCC(CC)COC1(c2ccccc2)OC(=O)c2ccccc21 (configuration not stated),-9.7,.,-33%,.,.,KCNQ2 patch conf=.
CC1(C)Cc2c(C#N)c(NCC3CCCO3)nc(-c3ccco3)c2CO1 (configuration not stated),.,/,/,/,/,
COc1ccccc1N1CCN(C(=O)c2cccc(N3C(=O)NC4CC3(C)Oc3ccccc34)c2)CC1 (configuration not stated),-7.7,.,.,.,.,
COC(=O)c1ccc2c(=O)n(CCN3CCOCC3)c(SCC(=O)Nc3ccc(OC)cc3OC)nc2c1,.,/,/,/,/,
C=CCn1c(=S)[nH]c2sc3c(c2c1=O)CCC3,.,.,/,/,/,
Cc1cc(NC2CCCCC2)nc(NCc2ccccc2)n1,-8.3,.,.,.,.,
CC(C)(C)N1CC(c2nc3ccccc3n2CCOc2ccccc2)CC1=O (configuration not stated),.,.,/,/,/,
O=C(c1cc(C(=O)N2CCOCC2)c2nc3ccccc3n2c1)c1ccccc1O,.,/,/,/,/,
O=C(Nc1cc(S(=O)(=O)N2CCOCC2)ccc1N1CCCC1)c1cccnc1Cl,.,/,/,/,/,
Cc1ccc(CN2CCN(c3cccc4[nH]ccc34)CC2)cc1,.,.,/,/,/,
COC(=O)[C@H](CC(C)C)NC(=O)NC1CCCc2ccccc21 (some centres not stated),-7.5,.,-28%,.,.,KCNQ2 patch conf=+
CC(NC(=O)/C(C#N)=C/c1ccc(Cl)c([N+](=O)[O-])c1)c1ccccc1 (configuration not stated),-11,.,-26%,.,.,KCNQ2 patch conf=.
CC1=C(/C=C/C(=O)O)C(C)(C)CCC1,.,.,/,/,/,
Cc1ccc(C(=O)/C=C/C(=O)c2ccc(C)cc2)cc1,-7.5,.,.,.,.,
Cc1ccc2c(c1)cc(CN(Cc1cccs1)C(=O)c1ccco1)c1nnnn12,.,.,/,/,/,
COc1ccc(Cl)cc1C(=O)Nn1c(-c2cccs2)nc2ccccc2c1=O,.,.,/,/,/,
C=C(C)C1CC=C(C)/C(=N/NC(=O)COc2cccc3ccccc23)C1 (configuration not stated),-9.2,.,.,.,.,
CCOC(=O)N1CCC(NS(=O)(=O)c2ccc(NC(C)=O)c(Cl)c2)CC1,.,.,/,/,/,
Cc1nc(N2CCN(c3ccccn3)CC2)c2c(C)c(C(=O)Nc3c(F)cc(F)cc3Br)sc2n1,.,/,/,/,/,
Cc1cccc(-c2cc(C(=O)Nc3cccnc3)c3ccccc3n2)c1,-8,.,-47%,-48%,-46%,KCNQ2 patch conf=+
CCOC(=O)C(NC(C)=O)C(=O)Nc1ccc(C(C)(C)C)cc1 (configuration not stated),.,/,/,/,/,
CC(NC(=O)COC(=O)C1CCC1)c1ccccc1 (configuration not stated),.,/,/,/,/,
